Compounds with a hit are over-represented: about 4% of the library has one in this group of screens.
KKLEB cytotox – cytotoxicity in KKLEB CF airway cells, primary screen, cytotoxicity control for CF NF-kB inhibitor project, cell-based, uHTS, fluorescence assay plates. KKLEB CF airway cells viability, ATPlite luminescence, overnight; active compounds read low; cells stimulated with P. aeruginosa culture filtrate. activity change (cytotoxicity), % at 5 µM. 360,000 tested, 0.36% active;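 active = corrected activity change at or below -50% at 5 µM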
HIF-2a block – HIF-2a reporter inhibitors, primary screen, luminescence, 786-0 RCC cells; 786-0 RCC cells HIF-2a reporter, luciferase luminescence, overnight; inhibition, % at 18.8 µM; 360,000 tested, 0.72% active;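 active = inhibition of the luminescence signal of 40% or more relative to plate controls, in a single-dose primary screen at 18.75 µM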
TROY signal inh – inhibitors of TROY-driven NF-kB signaling, primary screen, Q293 LMP1-TROYcd cells, NF-kB luciferase, uHTS | Q293 LMP1-TROYcd NF-kB luciferase reporter, 4 h | inhibition, % at 10 µM | 360,000 tested, 0.98% active | AID 1347056, 2019;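 active = compounds whose plate-normalised and pattern-corrected inhibition of the luciferase reporter signal at the single screening dose is 50% or more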
CF NFkB block – inhibitors of PAF-induced NF-kB signaling, primary screen, cell-based, GFP fluorescence, uHTS; KKLEB NF-kB-GFP reporter, GFP fluorescence overnight; inhibition, % at 5 µM; 360,000 tested, 0.86% active;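 active = at least 50% inhibition at 5 µM, scaled per plate between neutral and stimulator controls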;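 also: PAF is a Pseudomonas aeruginosa culture filtrate used as stimulus; plate controls were PAF-stimulated DMSO wells for no effect and unstimulated DMSO wells for full effect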
Peg3 promoter – Peg3 promoter-driven luciferase inhibitors, primary screen, cell-based, HeLa, luciferase luminescence | HeLa PEG-Prom luciferase reporter, overnight | inhibition, % at 20 µM | 360,000 tested, 1.7% active | AID 588405, 2011;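 active = inhibition of at least 50% at 20 µM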
TWEAK-Fn14 inh – inhibitors of TWEAK-Fn14 signaling, primary screen, luciferase reporter cells, uHTS; TWEAK-stimulated Fn14 reporter cells, luciferase luminescence, 8 h; inhibition, % at 10 µM; 360,000 tested, 2% active; AID 1159606, 2016; in the data active = inhibition above about 50%
An asterisk follows results filed as active; · = no result given.

SMILES | KKLEB cytotox | HIF-2a block | TROY signal inh | CF NFkB block | Peg3 promoter | TWEAK-Fn14 inh
COC(=O)c1cn[nH]c1NC(=S)Nc1ccc(Cl)c(Cl)c1 | 13.8 | -175.6 | 73.3* | 23.4 | -161.7 | 68.6*
Cc1ccc(-c2nc3ccccc3s2)cc1S(=O)(=O)N1CCOCC1 | 1.0 | -86.9 | 36.6 | -6.7 | -14.1 | 10.9
CCOC(=O)c1ccc(N=Nc2c(C)c(C#N)c(O)[nH]c2=O)cc1 | -19.6 | -138.7 | -59.4 | 65.4* | -91.6 | -1.4
COc1ccccc1NC(=O)Nc1nc(C(N)C2CCCCC2)cs1 (configuration not stated) | -13.9 | 3.3 | 4.4 | 6.9 | 82.1* | -6.7
O=C(Nc1ccc2c(c1)OCCO2)c1ccc(Br)c(S(=O)(=O)N2CCOCC2)c1 | -0.2 | 3.0 | 61.5* | 0.3 | -12.2 | 82.3*
Cc1ccc(Cl)cc1NC(=S)NCCCSC1CCCCC1 | -4.0 | 17.8 | 31.9 | 13.8 | 27.6 | -24.4
COCCn1c(SCC(=O)Nc2ccc(OC)c(S(N)(=O)=O)c2)nc2ccccc2c1=O | -31.6 | 13.9 | -7.1 | -4.8 | 16.7 | -7.2
CCCCCCCC(=O)NNC(=O)Cc1ccccc1 | 8.1 | -4.8 | -10.9 | -19.0 | 2.2 | -4.1
Cc1n[nH]c(=S)n1/N=C/c1c(O)ccc2ccccc12 | -0.1 | 13.9 | 21.9 | 3.0 | 57.3* | 1.4
C=CCC[C@H](Cc1ccc(F)cc1)C(=O)OC[C@@H](Cc1c[nH]c2ccccc12)NC(=O)[C@@H](CC=C)CC(=O)N[C@@H](CO)Cc1ccccc1 | -26.3 | -8.4 | 15.1 | 17.1 | 28.9 | 26.8
COc1ccc(NC2CCCN(C(=O)c3cccc(N4CCNC4=O)c3)C2)cc1 (configuration not stated) | -1.1 | -6.2 | 4.0 | -6.2 | 6.7 | 12.2
COc1ccc(N(C(=O)c2ccncc2)S(=O)(=O)c2ccc3c4c(cccc24)C(=O)N3C)cc1 | -12.5 | 22.9 | 63.9* | 46.5 | 41.4 | 33.9
COc1ccc(CN(C)C(=O)c2cc(-c3ccccc3)nc3ccc(C)cc23)c(OC)c1 | -10.0 | -35.3 | 10.7 | 12.5 | 98.5* | 52.6*
COCCn1c(N)c(C(=O)c2cccc(S(=O)(=O)N3CCCCCC3)c2)c(=O)[nH]c1=O | 10.6 | 12.9 | 3.6 | 6.4 | 16.7 | 11.5
O=C(NCc1ccccc1F)Nc1nnc([C@@H]2C[C@H](O)[C@@H](CO)O2)s1 | 3.3 | 12.0 | -19.6 | -13.6 | 3.1 | 1.7
CC1(C(=O)NS(=O)(=O)C2CC2)CCCN(C(=O)c2cccc(Cl)c2)C1 (configuration not stated) | -4.3 | 12.5 | -2.8 | 35.8 | 6.9 | -8.4
Cc1c(NC(=O)COC(=O)c2c3c(nc4ccccc24)CCCC3)c(=O)n(-c2ccccc2)n1C | 3.3 | 11.9 | 16.5 | -2.0 | 4.8 | -11.4
CC(=O)OCC(=O)C1(O)CCC2C3CCC4=CC(=O)C=CC4(C)C3C(O)CC21C (configuration not stated) | 30.9 | 23.0 | 14.0 | 74.9* | -7.0 | 11.6
COc1ccc(C2c3ccc4ccccc4c3Oc3ncn(CCN4CCOCC4)c(=N)c32)cc1OC (configuration not stated) | -15.3 | 17.9 | 18.5 | 22.1 | 20.2 | -1.5
Cc1ccccc1NC(=O)CCN1C(=O)CSC1=O | 13.8 | -2.4 | -3.4 | -7.3 | -1.7 | -6.1
Cc1ccc(C(=O)Nc2nc(C(N)Cc3ccc(C(F)(F)F)cc3)cs2)cc1 (configuration not stated) | -7.7 | 9.2 | 14.0 | 12.1 | 96.2* | -17.9
c1ccc(Cn2c(-c3ccco3)nc3nc4ccccc4nc32)cc1 | 3.6 | -238.6 | 5.5 | -3.2 | -255.2 | -7.9
O=C(c1cn(Cc2ccccc2)nc1-c1cccnc1)N1CCN(Cc2ccccc2)CC1 | 4.4 | -0.1 | -1.9 | -20.6 | 98.3* | 8.6
COc1ccc(OC2C(=O)N(Cc3ccc4c(c3)OCO4)C2c2cccs2)cc1 (configuration not stated) | -9.9 | 8.2 | 36.8 | -9.0 | 16.6 | 61.0*
COc1ccc(-c2csc(NC(C)c3nc4cc(Cl)c(Cl)cc4n3CCCO)n2)cc1 (configuration not stated) | -19.5 | -67.5 | 55.1* | 12.9 | 3.2 | 47.8
SMILES | KKLEB cytotox | HIF-2a block | TROY signal inh | CF NFkB block | Peg3 promoter | TWEAK-Fn14 inh
CC1(Cc2cccc(F)c2)C(=O)Nc2ccc(S(=O)(=O)NC3CCCCC3)cc21 (configuration not stated) | -8.2 | 20.6 | 5.0 | 7.2 | 33.1 | 14.6
CC(C)c1ccc(/C=C/C(=O)NC(=S)Nc2ccc(CN3CCOCC3)cc2)cc1 | -14.8 | -38.5 | 71.3* | 12.3 | -44.6 | 99.9*
Cc1ccc(N2C(=O)CC(NNc3nc4ccccc4s3)C2=O)cc1 (configuration not stated) | -7.6 | 9.4 | -0.4 | 13.9 | 0.4 | -2.6
O=C1c2ccccc2C(c2nnnn2-c2ccc3c(c2)OCCO3)N1CCOc1ccccc1 (configuration not stated) | · | -45.1 | -24.1 | · | · | -17.4
O=C(Nc1ccc(F)cc1)N[C@H]1CC[C@H](CCNS(=O)(=O)c2cccc(Cl)c2)O[C@@H]1CO | · | -6.9 | · | · | · | ·
Cc1ccc(C2CC(C(F)F)n3ncc(C(=O)Nc4cnn(Cc5ccccc5C)c4)c3N2)cc1 (configuration not stated) | -15.7 | -6.0 | 35.6 | 18.6 | 61.5* | 12.5
CCCn1c(C)cc(C(=O)COc2ccc(C)nc2[N+](=O)[O-])c1C | -0.2 | 25.5 | 25.7 | -4.3 | 12.2 | 44.8
O=C(/C=C/c1ccco1)NC(=S)Nc1nc(-c2ccc3ccccc3c2)cs1 | -63.6* | -71.0 | -46.9 | 46.8 | -25.6 | -0.8
CN(c1ccccc1)S(=O)(=O)c1ccc(C(=O)Nc2cccc(S(=O)(=O)N3CCOCC3)c2)cc1 | -6.2 | 3.8 | 28.8 | 5.0 | 20.8 | 45.0
c1ccc(OCCCCn2cnc3ccccc32)cc1 | 1.6 | -36.0 | · | -0.6 | -32.9 | 74.2*
O=C(OCC(=O)N1CCN(c2ccccc2)CC1)C1=COCCO1 | 2.5 | -30.5 | 1.6 | 5.1 | -18.9 | -5.9
Cc1cccc(CSc2cccc3cccnc23)c1 | 7.9 | -147.0 | -78.2 | -27.8 | 28.4 | 102.6*
NS(=O)(=O)c1ccc(-c2ccc(/C=N/Nc3ccc(C(=O)O)cc3)o2)cc1 | 9.0 | 11.3 | 16.2 | 3.8 | 8.1 | 50.1*
Cn1c(NCC(O)c2ccccc2)nc2c1c(=O)n(Cc1ccc(Cl)c(Cl)c1)c(=O)n2C (configuration not stated) | -4.4 | 31.5 | 54.4* | 4.0 | 53.4* | 48.6
CC(=O)Nc1cccc(NC(=O)COC(=O)CO/N=C(\C)c2ccc3c(c2)OCO3)c1 | -0.6 | 3.3 | -12.7 | 6.0 | -1.2 | -5.3
C=CCNc1nc(N)c(C(=C(C#N)C#N)c2ccc(Br)cc2)s1 | -12.2 | 3.0 | 19.8 | 7.4 | 55.9* | 47.4
O=C(c1c[nH]c(C(=O)C(Cl)(Cl)Cl)c1)c1ccc(F)cc1Cl | 8.5 | -1.9 | -8.1 | 15.6 | 53.6* | 31.8
CCCCCC(=O)N1C[C@@H](n2cc(-c3ccc(F)cc3)nn2)[C@H](O)C[C@@H]1c1ccc(Cl)cc1 | -19.9 | -19.3 | 22.8 | 1.8 | 23.2 | 23.3

Bioassay records: PubChem, Sanford-Burnham Center for Chemical Genomics
